Measured values taken from PubChem BioAssay (Tox21).
Values joined by “and” are separate entries in the source; they are usually repeats but may differ in a detail not shown here. Equal entries are not always repeated. Records with an inconclusive call do not appear. Some structures have more than one record in an assay (separate samples or runs), and their calls can disagree. Active and inactive are the calls of the source. Unless noted, calls come from the whole dose curve.

Assays:
[1] = Nuclear factor erythroid 2-related factor 2/antioxidant responsive element (Nrf2/ARE) small molecule agonists: qHTS cell viability counter screen in human keratinocytes (AID 1919968; active = well fitted curve in the direction sought with a large enough effect in the repeat runs; an effect the other way counts as inactive or inconclusive; note: nearly all actives have a fitted effect of over 55% in size)
Method in brief: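 Seed 1,500 KeratinoSens cells per well, then incubate 5 h at 37 C/5% CO2. Add compounds in DMSO and incubate 23 h. Add CellTiter-Fluor, wait 1 h and read fluorescence.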

[2] = Nuclear factor erythroid 2-related factor 2/antioxidant responsive element (Nrf2/ARE) small molecule agonists: luciferase reporter gene qHTS assay in human keratinocytes (AID 1919969); note: nearly all actives have a fitted effect of over 35% in size
[3] = target: Gonadotropin-releasing hormone receptor (Homo sapiens) (UniProt P30968); assay: Human gonadotropin-releasing hormone receptor (GnRHR) small molecule agonists, calcium flux assay in GnRHR-HEK293 cells (AID 1920063); note: nearly all actives have a fitted effect of over 35% in size
Method in brief: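 Cells: HEK293 stably expressing human GnRHR. Steps: overnight (18 h) culture, 1 h calcium dye loading at 37 C, compound addition, kinetic fluorescence read at 480/540 nm. Each compound tested at 15 concentrations in triplicate.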

[4] = target: KiSS-1 receptor (Homo sapiens) (UniProt Q969F8); assay: Human kisspeptin (KISS1R) small molecule agonists, calcium flux assay in KISS1R-HEK293 cells (AID 1920064; active = well fitted curve in the direction sought with a large enough effect in the repeat runs; an effect the other way counts as inactive or inconclusive)
Method in brief: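 Cells plated and incubated 18 h; dye added, 1 h at 37 C; compounds in DMSO pinned in; signal read at 480/540 nm every second for 3 min. Each compound tested at 15 concentrations in triplicate.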

[5] = G protein-coupled receptor (GPCR) small molecule agonists, calcium flux assay: HEK293 wild type cell line counter screen (AID 1920065)
Method in brief: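 Counter-screen of the Tox21 10K library for non-specific calcium release: dye-loaded cells received compounds in DMSO and were monitored by kinetic fluorescence (480/540 nm, 3 min). Fifteen concentrations, run in triplicate.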

[6] = p53 small molecule agonists, cell-based qHTS assay with human liver microsomes (AID 1963577);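 note: p53 response element beta-lactamase reporter cells with liver microsomes plus NADPH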
Method in brief: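 HLM-supplemented p53RE-bla reporter assay: 16 h compound exposure at 37 C, microsomes and NADPH each 0.5 mg/mL final, read by fluorescence intensity.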

[7] = p53 small molecule agonists, cell-based qHTS assay with rat liver microsomes (AID 1963578)
Method in brief: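 Quantitative HTS of the Tox21 10K library: p53RE-bla cells, rat liver microsomes plus NADPH at 0.5 mg/mL final each, 16 h at 37 C, beta-lactamase fluorescence detection.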

[8] = p53 small molecule agonists, cell-based qHTS assay with human liver microsomes: qHTS cell viability counter screen (AID 1963579); note: nearly all actives have a fitted effect of over 45% in size
Method in brief: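 Viability of p53RE-bla cells is measured as CellTiter-Glo luminescence following a 16 h, 37 C incubation with compound, liver microsomes from human donors and NADPH.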

[9] = p53 small molecule agonists, cell-based qHTS assay with rat liver microsomes: qHTS cell viability counter screen (AID 1963580); note: nearly all actives have a fitted effect of over 45% in size
Method in brief: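 Viability is assessed in parallel with the p53 reporter read: HCT-116 p53RE-bla cells receive compounds plus rat microsomes and NADPH (0.5 mg/mL final apiece), incubate 16 h at 37 C, and then CellTiter-Glo luminescence is recorded.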

[10] = p53 small molecule agonists, cell-based qHTS assay: qHTS cell viability counter screen (AID 1963581); note: nearly all actives have a fitted effect of over 45% in size
Method in brief: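 Cells: HCT-116 with p53 response element-driven beta-lactamase. Treatment: 16 h, 37 C, compounds in DMSO. Read: CellTiter-Glo luminescence after 30 min RT.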

[11] = p53 small molecule agonists, cell-based qHTS assay (AID 1963582; active = well fitted activation curve with a large enough effect in the signal ratio in the repeat runs, not every such curve was filed as active; the % refers to the signal ratio)
Method in brief: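 Quantitative HTS in p53RE-bla cells: after a 5 h settling period, compounds delivered in DMSO were left on cells for 16 h at 37 C, and reporter induction was measured as fluorescence following 2 h substrate loading.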

[12] = target: 5-hydroxytryptamine receptor 2A (Homo sapiens) (UniProt P28223); assay: 5-hydroxytryptamine receptor 2A (HTR2A) small molecule antagonists, cell-based qHTS assay (AID 1963586); note: nearly all actives have a fitted effect of over 45% in size; note: potency is the fitted concentration of half-maximal effect
Method in brief: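 Antagonist-mode intracellular calcium assay: DOI (4 nM) added after 5 min compound pre-incubation at room temperature to dye-loaded HTR2A-CHO cells. Fluorescence followed for 3 min, sampled every second.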

[13] = target: 5-hydroxytryptamine receptor 2A (Homo sapiens) (UniProt P28223); assay: 5-hydroxytryptamine receptor 2A (HTR2A) small molecule agonists, cell-based qHTS assay (AID 1963587); note: nearly all actives have a fitted effect of over 30% in size; note: potency is the fitted concentration of half-maximal effect
Method in brief: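 CHO cells stably expressing human HTR2A, plated 18 h, loaded with calcium dye 1 h at 37 C. Agonist mode: compounds added and intracellular calcium fluorescence recorded kinetically for 2 min at 1 sec intervals.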

[14] = target: Muscarinic acetylcholine receptor M1 (Homo sapiens) (UniProt P11229); assay: Cholinergic receptor muscarinic 1 (CHRM1) small molecule antagonists, cell-based qHTS assay (AID 1963588); note: nearly all actives have a fitted effect of over 40% in size
Method in brief: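 CHRM1-CHO calcium-flux assay, antagonist mode. Cells were seeded 18 h, dye-loaded 1 h at 37 C and given compound for 5 min at RT, then acetylcholine was added at 50nM. FDSS fluorescence was read 3 min; 15 concentrations, three runs.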

[15] = target: Muscarinic acetylcholine receptor M1 (Homo sapiens) (UniProt P11229); assay: Cholinergic receptor muscarinic 1 (CHRM1) small molecule agonists, cell-based qHTS assay (AID 1963589); note: nearly all actives have a fitted effect of over 35% in size
Method in brief: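 Agonist-mode qHTS in CHO cells stably carrying human muscarinic M1. Intracellular calcium is tracked by fluorescence every second after compound transfer; each compound runs at 15 concentrations in three independent runs.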

[16] = cAMP Responsive Elements (CRE) small molecule agonists, cell-based qHTS assay (AID 1963590)
Method in brief: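 Agonist mode qHTS in CRE-bla HEK 293T cells: compounds dosed from DMSO for 3 h at 37 C/5% CO2, followed by LiveBLAzer B/G FRET substrate for 2 h at room temperature.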

[17] = cAMP Responsive Elements (CRE) small molecule antagonists, cell-based qHTS assay (AID 1963591; active = well fitted inhibition curve with a large enough effect in the signal ratio in the repeat runs, not every such curve was filed as active; the % refers to the signal ratio)
Method in brief: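 Antagonist mode: test compounds are co-incubated with the adenylyl cyclase activator NKH477 (0.25 uM final) on CRE-bla HEK293T cells for 3 h at 37 °C, followed by LiveBLAzer substrate loading.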

[18] = target: Beta-2 adrenergic receptor (Homo sapiens) (UniProt P07550); assay: Adrenergic beta2 receptor (ADRB2) small molecule antagonists, cell-based qHTS assay (AID 1963592); note: series mostly up to about 92 µM; nearly all actives have a fitted effect of over 50% in size
Method in brief: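 Cells (CHO, stable ADRB2 overexpression) incubated 18-20hr at 37C; compounds added from DMSO; agonist mix (1nM isoproterenol, 100uM IBMX, 25uM Ro-20-1724) added; 0.5hr RT; d2-cAMP and anti-cAMP-cryptate added; 1hr RT; 665/615 nm read.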

[19] = target: D(2) dopamine receptor (Homo sapiens) (UniProt P14416); assay: Dopamine D2 receptor (DRD2) small molecule antagonists, cell-based qHTS assay (AID 1963595; active = well fitted inhibition curve with a large enough effect in the signal ratio in the repeat runs, with a control signal flat; the % refers to the signal ratio; note: potency is the fitted concentration of half-maximal effect)
Method in brief: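 Antagonism was scored as restored cAMP in HEK293-DRD2 cells. These cells were stimulated with 200 nM NKH477 and 12 nM quinpirole for 30 min at room temperature, in the presence of 0.1 mM Ro20-1724.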

[20] = target: D(2) dopamine receptor (Homo sapiens) (UniProt P14416); assay: Dopamine D2 receptor (DRD2) small molecule agonists, cell-based qHTS assay (AID 1963594); note: nearly all actives have a fitted effect of over 35% in size
Method in brief: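 HEK293 cells stably expressing human DRD2, pre-treated with PDE inhibitor Ro20-1724 (0.1 mM final) and compound 10 min at room temperature, then stimulated with NKH477 (200nM […]) for 30 min. cAMP read by HTRF (665/620 nm).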

Measured: Potency

KiSS-1 receptor (Homo sapiens), sequence (Q969F8 whole entry, looked up): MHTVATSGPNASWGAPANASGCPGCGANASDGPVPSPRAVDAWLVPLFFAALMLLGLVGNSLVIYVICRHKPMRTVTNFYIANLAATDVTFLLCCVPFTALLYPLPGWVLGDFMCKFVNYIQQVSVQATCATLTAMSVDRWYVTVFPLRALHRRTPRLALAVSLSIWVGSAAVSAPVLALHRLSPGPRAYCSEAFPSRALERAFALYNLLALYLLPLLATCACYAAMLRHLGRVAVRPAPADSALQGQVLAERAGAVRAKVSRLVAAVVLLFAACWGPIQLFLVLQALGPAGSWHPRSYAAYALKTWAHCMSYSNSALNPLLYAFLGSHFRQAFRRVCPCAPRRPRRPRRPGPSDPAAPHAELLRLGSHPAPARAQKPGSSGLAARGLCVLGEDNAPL
D(2) dopamine receptor (Homo sapiens), sequence (P14416 whole entry, looked up): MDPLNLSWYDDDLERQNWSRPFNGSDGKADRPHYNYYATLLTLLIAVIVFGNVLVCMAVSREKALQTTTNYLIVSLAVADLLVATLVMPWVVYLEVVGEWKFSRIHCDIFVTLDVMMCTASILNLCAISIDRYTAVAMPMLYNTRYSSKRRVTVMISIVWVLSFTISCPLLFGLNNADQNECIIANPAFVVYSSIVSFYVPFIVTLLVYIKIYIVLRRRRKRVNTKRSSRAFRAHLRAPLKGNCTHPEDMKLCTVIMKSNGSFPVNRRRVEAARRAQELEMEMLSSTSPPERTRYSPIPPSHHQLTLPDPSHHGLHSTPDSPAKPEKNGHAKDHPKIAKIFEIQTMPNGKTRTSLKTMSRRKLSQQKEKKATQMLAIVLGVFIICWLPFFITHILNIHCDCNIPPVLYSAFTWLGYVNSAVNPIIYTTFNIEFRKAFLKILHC
Beta-2 adrenergic receptor (Homo sapiens), sequence (P07550 whole entry, looked up): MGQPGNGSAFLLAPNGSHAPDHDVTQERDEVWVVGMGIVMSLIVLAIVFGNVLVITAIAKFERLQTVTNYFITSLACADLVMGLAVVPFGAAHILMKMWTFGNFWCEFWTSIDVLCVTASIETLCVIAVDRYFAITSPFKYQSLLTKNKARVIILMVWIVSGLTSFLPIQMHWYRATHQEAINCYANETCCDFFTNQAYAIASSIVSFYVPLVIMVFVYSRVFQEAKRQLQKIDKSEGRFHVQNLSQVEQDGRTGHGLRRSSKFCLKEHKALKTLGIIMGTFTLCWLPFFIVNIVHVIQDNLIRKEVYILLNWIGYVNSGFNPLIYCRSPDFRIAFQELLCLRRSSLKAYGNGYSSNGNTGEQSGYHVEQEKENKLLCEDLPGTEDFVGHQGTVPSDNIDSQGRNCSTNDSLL
Muscarinic acetylcholine receptor M1 (Homo sapiens), sequence (P11229 whole entry, looked up): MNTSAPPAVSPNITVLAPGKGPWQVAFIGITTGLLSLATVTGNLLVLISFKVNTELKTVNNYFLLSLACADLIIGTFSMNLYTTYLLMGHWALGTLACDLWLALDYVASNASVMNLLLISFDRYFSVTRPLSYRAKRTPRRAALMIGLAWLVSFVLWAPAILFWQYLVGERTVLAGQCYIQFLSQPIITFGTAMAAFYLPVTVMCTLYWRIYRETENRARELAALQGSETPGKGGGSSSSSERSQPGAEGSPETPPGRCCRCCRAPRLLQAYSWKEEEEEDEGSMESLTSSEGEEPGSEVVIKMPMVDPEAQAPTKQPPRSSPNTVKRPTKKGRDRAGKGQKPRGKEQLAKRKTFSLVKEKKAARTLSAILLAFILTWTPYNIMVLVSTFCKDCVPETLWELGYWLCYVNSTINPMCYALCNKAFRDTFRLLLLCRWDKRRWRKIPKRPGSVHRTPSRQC
Gonadotropin-releasing hormone receptor (Homo sapiens), sequence (P30968 whole entry, looked up): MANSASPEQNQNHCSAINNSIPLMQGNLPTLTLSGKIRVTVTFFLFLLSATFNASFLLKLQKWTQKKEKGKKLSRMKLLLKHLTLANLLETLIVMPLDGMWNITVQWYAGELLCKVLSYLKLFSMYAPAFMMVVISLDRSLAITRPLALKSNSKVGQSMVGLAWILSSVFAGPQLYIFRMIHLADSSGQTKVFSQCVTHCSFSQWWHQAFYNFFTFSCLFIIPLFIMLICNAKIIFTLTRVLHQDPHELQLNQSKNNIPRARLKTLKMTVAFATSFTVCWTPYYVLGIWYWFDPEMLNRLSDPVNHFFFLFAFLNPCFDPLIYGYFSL
5-hydroxytryptamine receptor 2A (Homo sapiens), sequence (P28223 whole entry, looked up): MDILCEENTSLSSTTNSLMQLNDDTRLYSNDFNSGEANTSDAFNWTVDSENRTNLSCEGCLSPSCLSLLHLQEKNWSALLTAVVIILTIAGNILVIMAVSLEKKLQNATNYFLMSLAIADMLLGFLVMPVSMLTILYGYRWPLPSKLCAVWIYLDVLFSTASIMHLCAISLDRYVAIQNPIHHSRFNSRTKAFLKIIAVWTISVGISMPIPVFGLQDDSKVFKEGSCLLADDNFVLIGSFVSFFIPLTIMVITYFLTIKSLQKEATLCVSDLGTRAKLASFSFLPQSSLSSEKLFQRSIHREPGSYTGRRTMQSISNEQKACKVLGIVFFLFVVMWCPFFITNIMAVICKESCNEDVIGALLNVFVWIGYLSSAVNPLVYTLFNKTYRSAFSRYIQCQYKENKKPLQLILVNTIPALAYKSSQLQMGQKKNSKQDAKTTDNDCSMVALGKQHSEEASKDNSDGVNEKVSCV

CCCCOC(O)CC (configuration not stated)
not listed: [20]
inactive: all other assays above

NS(=O)(=O)c1cc2c(cc1C(F)(F)F)NC(Cc1ccccc1)NS2(=O)=O (configuration not stated)
not listed: [17]
inactive: all other assays above

O=C(O)c1ccc(OCCCOc2ccc(C(=O)O)cc2)cc1
not listed: [18]
inactive: all other assays above

COc1cc(N)c(Cl)cc1C(=O)NC1CCN(Cc2ccccc2)CC1
active: [12] 1830 nM | [19] 29.8 nM
not listed: [18]
inactive: all other assays above

Oc1ccc2c(c1)OC[C@@H](N1CCC(O)(c3ccc(F)cc3)CC1)[C@H]2O
not listed: [18]
inactive: all other assays above

O=C1CCN(c2ccccc2)N1
not listed: [17] | [19]
inactive: all other assays above

NCCc1ccc(O)c(O)c1
inactive and 6.01 µM (active): [13]
not listed: [20]
inactive: all other assays above
